# Source: PubChem BioAssay (NCI)
# About 79,000 compounds went through this panel and 15% of them were active in at least one assay; those are over-represented in the sample as a whole. Unmarked numbers belong to inactive results. Active and inactive are the calls of the source. No stated cut-off is given here; in the data, active means growth inhibition above about 70%; inactive means the rest.
# Assays:
# [1] = NCI Yeast Anticancer Drug Screen. Data for the rad52 strain (AID 147);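 further: 0% = growth of vehicle-treated control cultures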; conditions: S. cerevisiae rad52 mutant growth inhibition, stronger effect = higher value
# In short: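 Compounds are applied to a genetically defined yeast strain lacking normal DNA damage repair, and inhibition of growth is expressed relative to cultures given vehicle only.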
# [2] = NCI Yeast Anticancer Drug Screen. Data for the rad50EPP+ strain (AID 151);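 further: 0% = growth of vehicle-treated control cultures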; conditions: S. cerevisiae rad50 mutant strain, stronger effect = higher value
# In short: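 Compounds were applied to the rad50EPP+ yeast strain, which bears a defined DNA repair alteration, and growth inhibition was determined relative to vehicle-treated cultures.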
# [3] = NCI Yeast Anticancer Drug Screen. Data for the mgt1 strain (AID 153); conditions: S. cerevisiae mgt1 mutant growth inhibition, stronger effect = higher value
# In short: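 Strain: mgt1 yeast, one of a set carrying defined DNA damage repair or cell cycle control alterations. Compound-treated growth compared with vehicle.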
# [4] = NCI Yeast Anticancer Drug Screen. Data for the rad50 strain (AID 155);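 further: 0% = growth of vehicle-only cultures of the same strain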; conditions: S. cerevisiae rad50 strain growth inhibition, stronger effect = higher value
# In short: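 Inhibition values express reduced yeast growth in compound-treated cultures relative to vehicle-treated controls.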
# [5] = NCI Yeast Anticancer Drug Screen. Data for the mec2-1 strain (AID 157); conditions: S. cerevisiae mec2-1 strain, stronger effect = higher value
# In short: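 Strain: mec2-1 (DNA repair/cell cycle alteration). Compound exposure, then growth measured; inhibition expressed relative to vehicle.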
# [6] = NCI Yeast Anticancer Drug Screen. Data for the rad14 strain (AID 159);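 further: 0% = growth of vehicle-treated control cultures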; conditions: S. cerevisiae rad14 strain growth inhibition, stronger effect = higher value
# In short: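 A mutant yeast strain defective in DNA damage repair is treated with compound; inhibition of its growth is scored against untreated, vehicle-exposed cultures.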
# [7] = NCI Yeast Anticancer Drug Screen. Data for the sgs1 mgt1 strain (AID 161);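 further: 0% = growth of cultures given vehicle only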; conditions: S. cerevisiae sgs1 mgt1 strain, stronger effect = higher value
# In short: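 Read-out: growth inhibition vs vehicle controls. Cells: mutant yeast strain deficient in DNA damage repair.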
# [8] = NCI Yeast Anticancer Drug Screen. Data for the CLN2oe strain (AID 163);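 further: 0% = growth of vehicle-only control cultures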; conditions: S. cerevisiae CLN2oe strain, stronger effect = higher value
# In short: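 Growth of a genetically modified yeast strain is measured after compound exposure and compared with cultures given vehicle alone.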
# [9] = NCI Yeast Anticancer Drug Screen. Data for the cln2 rad14 strain (AID 165);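 further: 0% = growth equal to vehicle treated cultures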; conditions: S. cerevisiae cln2 rad14 strain, stronger effect = higher value
# In short: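 Compounds are applied to the cln2 rad14 yeast strain, and growth is then compared with that of vehicle-treated cultures to give inhibition.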
# [10] = NCI Yeast Anticancer Drug Screen. Data for the bub3 strain (AID 167); conditions: S. cerevisiae bub3 mutant strain, stronger effect = higher value
# In short: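 Steps: expose the mutant yeast strain to compound; grow alongside vehicle-treated cultures; measure growth; express inhibition against the vehicle cultures.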
# [11] = NCI Yeast Anticancer Drug Screen. Data for the wt2 strain (AID 169);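 further: 0% = growth of vehicle-treated yeast cultures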; conditions: S. cerevisiae wt2 strain growth inhibition, stronger effect = higher value
# In short: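 This strain belongs to a panel of yeast strains with defined genetic alterations in DNA damage repair or cell cycle control. Compounds are applied, and growth inhibition is measured against vehicle-treated cultures.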
# [12] = NCI Yeast Anticancer Drug Screen. Data for the mlh1 strain (AID 171);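 further: 0% = growth of vehicle-treated control cultures of the same strain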; conditions: S. cerevisiae mlh1 strain growth inhibition, stronger effect = higher value
# In short: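 Growth of the mutant yeast strain after compound exposure, expressed as inhibition relative to vehicle-only controls.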
# [13] = NCI Yeast Anticancer Drug Screen. Data for the sgs1 strain (AID 173);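 further: 0% = growth of vehicle-only control cultures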; conditions: S. cerevisiae sgs1 mutant, stronger effect = higher value
# In short: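 Growth of a yeast strain bearing a defined genetic alteration is measured after compound treatment. Inhibition is expressed relative to vehicle-only controls.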
# [14] = NCI Yeast Anticancer Drug Screen. Data for the mlh1 rad18 strain (AID 175); conditions: S. cerevisiae mlh1 rad18 strain growth inhibition, stronger effect = higher value
# In short: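 Read-out is yeast growth inhibition, calculated against vehicle-only controls. The compound was applied to a strain engineered with DNA damage repair alterations.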
# [15] = NCI Yeast Anticancer Drug Screen. Data for the rad18 strain (AID 177); conditions: S. cerevisiae rad18 mutant growth inhibition, stronger effect = higher value
# In short: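 Growth of the mutant yeast strain after compound exposure, normalised to vehicle-only cultures.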
# [16] = at 5.0 µM (retest, dose inferred, filed as 0.5)
# [17] = at 50.0 µM (retest, dose inferred, filed as 5.0)
compound,measurement,setting,value
OC(c1ccc(Br)cc1)C(Cl)(Cl)Cl (stereo not drawn),growth inhibition,[1]; at 1.2 µM,-5%
same,growth inhibition,[1]; at 3.7 µM,-1%
same,growth inhibition,[1]; at 11.0 µM,5%
same,growth inhibition,[1]; at 33.0 µM,87% (active)
same,growth inhibition,[1]; at 100.0 µM,98% (active)
same,growth inhibition,[2]; at 1.2 µM,4%
same,growth inhibition,[2]; at 3.7 µM,3%
same,growth inhibition,[2]; at 11.0 µM,4%
same,growth inhibition,[2]; at 33.0 µM,38%
same,growth inhibition,[2]; at 100.0 µM,95% (active)
same,growth inhibition,[3]; at 1.2 µM,20%
same,growth inhibition,[3]; at 3.7 µM,-1%
same,growth inhibition,[3]; at 11.0 µM,5%
same,growth inhibition,[3]; at 33.0 µM,89% (active)
same,growth inhibition,[3]; at 100.0 µM,100% (active)
same,growth inhibition,[4]; at 1.2 µM,16%
same,growth inhibition,[4]; at 3.7 µM,14%
same,growth inhibition,[4]; [16],71% (active)
same,growth inhibition,[4]; at 11.0 µM,21%
same,growth inhibition,[4]; at 33.0 µM,84% (active)
same,growth inhibition,[4]; [17],99% (active)
same,growth inhibition,[4]; at 50.0 µM,81.2% (active)
same,growth inhibition,[4]; at 100.0 µM,97% (active)
same,growth inhibition,[5]; at 1.2 µM,-19%
same,growth inhibition,[5]; at 3.7 µM,-19%
same,growth inhibition,[5]; [16],89% (active)
same,growth inhibition,[5]; at 11.0 µM,-1%
same,growth inhibition,[5]; at 33.0 µM,92% (active)
same,growth inhibition,[5]; [17],99% (active)
same,growth inhibition,[5]; at 50.0 µM,86.8% (active)
same,growth inhibition,[5]; at 100.0 µM,99% (active)
same,growth inhibition,[6]; at 1.2 µM,-23%
same,growth inhibition,[6]; at 3.7 µM,-16%
same,growth inhibition,[6]; at 11.0 µM,-7%
same,growth inhibition,[6]; at 33.0 µM,84% (active)
same,growth inhibition,[6]; at 100.0 µM,98% (active)
same,growth inhibition,[7]; [16],3%
same,growth inhibition,[7]; [17],97% (active)
same,growth inhibition,[7]; at 50.0 µM,84.5% (active)
same,growth inhibition,[8]; at 1.2 µM,25%
same,growth inhibition,[8]; at 3.7 µM,10%
same,growth inhibition,[8]; at 11.0 µM,18%
same,growth inhibition,[8]; at 33.0 µM,87% (active)
same,growth inhibition,[8]; at 100.0 µM,97% (active)
same,growth inhibition,[9]; [16],68%
same,growth inhibition,[9]; [17],98% (active)
same,growth inhibition,[9]; at 50.0 µM,80.8% (active)
same,growth inhibition,[10]; at 1.2 µM,-17%
same,growth inhibition,[10]; at 3.7 µM,15%
same,growth inhibition,[10]; [16],-15%
same,growth inhibition,[10]; at 11.0 µM,3%
same,growth inhibition,[10]; at 33.0 µM,91% (active)
same,growth inhibition,[10]; [17],97% (active)
same,growth inhibition,[10]; at 50.0 µM,81.7% (active)
same,growth inhibition,[10]; at 100.0 µM,99% (active)
same,growth inhibition,[11]; at 1.2 µM,-17%
same,growth inhibition,[11]; at 3.7 µM,-15%
same,growth inhibition,[11]; at 11.0 µM,-21%
same,growth inhibition,[11]; at 33.0 µM,78% (active)
same,growth inhibition,[11]; at 100.0 µM,98% (active)
same,growth inhibition,[12]; at 1.2 µM,-10%
same,growth inhibition,[12]; at 3.7 µM,-18%
same,growth inhibition,[12]; at 11.0 µM,-6%
same,growth inhibition,[12]; at 33.0 µM,80% (active)
same,growth inhibition,[12]; at 100.0 µM,97% (active)
same,growth inhibition,[13]; at 1.2 µM,11%
same,growth inhibition,[13]; at 3.7 µM,5%
same,growth inhibition,[13]; at 11.0 µM,14%
same,growth inhibition,[13]; at 33.0 µM,84% (active)
same,growth inhibition,[13]; at 100.0 µM,98% (active)
same,growth inhibition,[14]; [16],62%
same,growth inhibition,[14]; [17],99% (active)
same,growth inhibition,[14]; at 50.0 µM,76.2% (active)
same,growth inhibition,[15]; at 1.2 µM,4%
same,growth inhibition,[15]; at 3.7 µM,4%
same,growth inhibition,[15]; at 11.0 µM,32%
same,growth inhibition,[15]; at 33.0 µM,90% (active)
same,growth inhibition,[15]; at 100.0 µM,98% (active)
